Only some compounds are listed: those with a hit (about 2.4% of all), similar ones and a draw of the others.
Cruzain noTriton: blocks cruzain activity in detergent-free assay. Potency, µM, for inactives: max response, negative = inhibition, usual class: inhibitors. purified cruzain, Z-FR-AMC fluorescence, no detergent. hit rate 2.3% among 200,000;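 also: plate controls were enzyme without inhibitor for no effect and buffer without enzyme for full effect; nearly all actives have a fitted effect of over 40% in size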
Target sequence (P25779 123-467 limits assumed): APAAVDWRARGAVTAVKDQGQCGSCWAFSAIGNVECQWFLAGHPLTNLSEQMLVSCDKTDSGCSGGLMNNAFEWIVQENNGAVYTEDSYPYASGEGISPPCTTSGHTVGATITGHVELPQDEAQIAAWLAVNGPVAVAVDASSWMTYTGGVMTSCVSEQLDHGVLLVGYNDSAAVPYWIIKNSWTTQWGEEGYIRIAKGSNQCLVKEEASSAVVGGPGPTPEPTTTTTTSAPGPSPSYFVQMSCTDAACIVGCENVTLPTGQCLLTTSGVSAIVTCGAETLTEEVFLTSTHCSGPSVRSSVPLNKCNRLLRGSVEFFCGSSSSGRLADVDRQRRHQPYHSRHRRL
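Detergent-free condition (0.00005% Triton X-100) in acetate buffer pH 5.5 with DTT. 1.5 nM enzyme and compound were pre-mixed 15 min, then 2 uM Z-FR-AMC substrate added; reaction progress from fluorescence change between first and third reads (60 s).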
Cruzain inh Det: blocks cruzain activity in presence of Triton detergent. purified cruzain, Z-FR-AMC fluorescence, 0.01% Triton. Potency, µM, without a hit: max response, negative = inhibition, most hits filed as inhibitors. AID 1478. hit rate 0.43% among 200,000;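 also: plate controls were neutral wells for no effect and buffer without enzyme for full effect; nearly all actives have a fitted effect of over 40% in size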
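Cysteine protease activity tested under reducing, mildly acidic conditions (100 mM sodium acetate pH 5.5, 5 mM DTT) plus 0.01% Triton X-100. Cruzain 1.5 nM; substrate Z-FR-AMC 2 uM; 15 min compound preincubation at room temperature.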
Starred values were filed as active, the others as inactive; ? = inconclusive. Calls follow the shape of the dose curve; as a rule, active = well fitted curve in the direction sought with a large enough effect; inconclusive = small, poorly fitted or top-dose-only effect, or another doubt; inactive = no such curve, though single readings can be large; an effect the other way counts as inactive or inconclusive. Potency is read from the fitted curve at half-maximal effect.

SMILES	Cruzain noTriton	Cruzain inh Det
N#Cc1c(NC(=O)CN2CCOCC2)oc(-c2ccccc2)c1-c1ccccc1	?	-6.7%
O=C(N/N=C\c1ccc(-c2ccc([N+](=O)[O-])cc2)o1)c1ccc2c(c1)OCO2	7.94µM*	-1.1%
Cc1ccc(SCc2ccc(C(=O)Nc3cc([N+](=O)[O-])ccc3C)cc2)cc1	-6.7%	-0.5%
Cc1ccccc1Nc1nnc(SCC(=O)NC(=O)Nc2ccc3c(c2)OCCO3)s1	?	-3.9%
COC(=O)c1cccc(C23CC4(C2)[C@H](CN(Cc2ccc(C(F)(F)F)cc2)[C@@H]4c2ccccc2)C3c2ccccc2)c1 (stereo partly specified)	-29.5%	0.2%
CCOC(=O)c1ccc(NC(=O)CC2C(=O)N(c3ccc(F)cc3)C(=O)N2Cc2ccc3c(c2)OCO3)cc1 (stereo unspecified)	13.6%	0.1%
Fc1ccc(-c2csc(-c3nc(-c4ccc(Br)s4)cs3)n2)cc1	8.0%	-0.4%
CCCCOc1ccc(C2=NC(c3ccccc3)=Nc3ccc(OC)cc3N2)cc1	6.8%	-1.2%
Cc1ccc2c(c1)c1c3n2CCN(C(=O)CN2CCN(C)CC2)C3CCC1 (stereo unspecified)	-9.6%	-3.4%
COc1ccc(/C=C/c2nnc(NC(=O)COc3ccc(C)cc3)s2)cc1	?	-2.6%
CCOC(=O)c1cc2c(=O)n3cccc(C)c3nc2n(Cc2ccco2)c1=NC(=O)c1cccnc1	?	-8.9%
CC(C)(CO[C@H]1C[C@H]2CC[C@@]1(C)C2(C)C)[N+](=O)[O-]	3.5%	-0.8%
CCSc1nnc(NC(=O)c2ccc3c(c2)OCO3)s1	25.1µM*	-0.6%
CCC(Sc1nc2c(sc3ccccc32)c(=O)n1CCc1ccc(OC)c(OC)c1)C(=O)N(CC)CC (stereo unspecified)	?	-3.3%
CCOc1ccc(CCNC(=O)CN2C(=O)COc3ccc(S(=O)(=O)N4CCC(C)CC4)cc32)cc1	14.3%	-3.0%
Cc1c([C@@H](C)C2NC[C@H](C)C[C@@H]2O)ccc2c1C[C@@H]1[C@H]2CC=C2C[C@@H](O)CC[C@@]21C (stereo partly specified)	-5.4%	1.1%
COc1ccccc1OC(C)C(=O)Nc1ccc(-c2nc3ccccc3s2)cc1 (stereo unspecified)	-8.9%	-1.2%
COc1ccc(NC(=O)C2CCN(S(=O)(=O)c3ccc4c(c3)CCCC(=O)N4)CC2)c(OC)c1	11.6%	-0.9%
O=c1cc(CN2CCN(c3ccccc3F)CC2)c2cc(O)c(-c3ccccc3)cc2o1	7.94µM*	-3.5%
COc1ccc(C(=O)COC(=O)c2ccc(NC(=O)c3ccccc3)cc2)cc1	12.6µM*	5.9%
CN(C)c1ccc(/C=N/NC(=O)c2ccc(CN3C(=O)c4cccc5cccc3c45)cc2)cc1	3.98µM*	-1.1%
Cc1cc(NC(=O)c2cc(Cl)ccc2Cl)ccc1-c1cc2ccccc2oc1=O	16.9%	-4.8%
CCc1nnc(SCC(=O)N(C)c2ccccc2)c2cc3sccc3n12	1.3%	-1.2%
Cc1cccc(CC2S/C(=N/c3ccccn3)NC2=O)c1 (stereo unspecified)	1.4%	1.2%
Cc1cc(C)cc(NC(=S)NCc2ccc3[nH]c4c(c3c2)CCCC4)c1	31.6µM*	-0.8%
SMILES	Cruzain noTriton	Cruzain inh Det
C=CCOC(=O)N[C@H](/C(C(=O)OC)=C(\C)NCc1ccccc1)c1cccc(C(F)(F)F)c1	-3.8%	3.2%
CCC(C)NC(=O)C1=CC(c2ccc3c(c2)OCO3)=NS(=O)(=O)N1C (stereo unspecified)	0.2%	-5.7%
N#Cc1c(-n2ncnc2-c2ccccc2Cl)sc2c1CCCCC2	15.9%	1.4%
O=C(CC1SC(=NCCc2ccccc2)N(/N=C/c2cccs2)C1=O)Nc1ccc(Cl)cc1 (stereo unspecified)	12.6µM*	-5.7%
COc1ccc(Cl)cc1S(=O)(=O)NCc1ccc2c(c1)CCN2C(=O)c1cccc(C)c1	20.8%	2.2%
O=C1C2C=CC=CC2=NC(=S)N1CCN1CCC(=C(c2ccc(F)cc2)c2ccc(F)cc2)CC1 (stereo unspecified)	12.6µM*	-10.4%
Cc1ccc(NCc2cc3cc4c(cc3n(CC(=O)Nc3ccc(C)cc3)c2=O)OCCO4)cc1	?	-6.6%
CCCOc1ccc(C2c3c(-c4ccccc4O)n[nH]c3C(=O)N2CCc2ccccc2)cc1OCC (stereo unspecified)	12.6µM*	-2.4%
CCOC(=O)c1c(NC(=O)c2ccccc2)sc2c(O)c(CN(CC)CC)ccc12	15.8µM*	-1.1%
Cc1ccc(NC(=O)C(=O)NCC(c2cccnc2)N2CCc3ccccc3C2)cc1 (stereo unspecified)	-6.6%	-2.8%
Cc1[nH]c(=O)[nH]c(=O)c1CSc1nnc([C@@H](NC(=O)OC(C)(C)C)C(C)C)o1	0.0%	9.5%
O=C(CC1SC(=Nc2ccccc2)N(CCCO)C1=O)Nc1ccc(Cl)cc1 (stereo unspecified)	?	-13.3%
O=C(CC1C(=O)N(c2ccc(F)cc2)C(=O)N1Cc1cccnc1)Nc1ccc(F)cc1 (stereo unspecified)	-4.1%	-2.7%
Cc1nn2c(N)c(C#N)cnc2c1-c1ccc(Cl)cc1	25.1µM*	5.9%
Cc1ccc(S(=O)(=O)NCC(=O)OC2CCOC2=O)cc1 (stereo unspecified)	-25.0%	-11.9%
Cc1ccc(NC(=O)C(=O)NCC(c2cccnc2)N2CCN(Cc3ccccc3)CC2)cc1C (stereo unspecified)	8.5%	-3.4%
COc1ccc(C)cc1S(=O)(=O)NCC(c1ccc(N(C)C)cc1)N1CCc2ccccc21 (stereo unspecified)	?	-5.0%
Cc1cccc(Nc2nnc(SCC(=O)NC(=O)Nc3ccc4c(c3)OCCO4)s2)c1	15.8µM*	-1.8%
CC1CCC(C(C)C)[C@H](OC(=O)c2ccccc2)C1 (stereo partly specified)	-4.0%	5.3%
O=C(N/N=C/c1ccc(Br)o1)c1ccc2c(c1)OCCO2	-12.4%	-6.3%
CCCCc1nn2c(=O)cc(COC(=O)CNC(=O)c3ccccc3C)nc2s1	-2.4%	-0.4%
COC(=O)C1=C(C)NC(=O)NC1c1cn(-c2ccccc2)nc1-c1ccc(OC)c(Br)c1 (stereo unspecified)	-17.8%	-12.4%
O=C(CSc1nnnn1-c1ccc(Cl)cc1)NC(=O)Nc1ccc2c(c1)OCCO2	25.1µM*	-1.7%
CCN(CC)CCCNC(=O)CSc1nc(-c2ccc(OC)cc2)cc(C(F)(F)F)n1	?	-20.6%
N[C@H](Cc1ccc(O)c(O)c1)C(=O)O	6.2%	-5.6%
SMILES	Cruzain noTriton	Cruzain inh Det
O=C(CSc1nc2ccccc2c(=O)n1-c1ccccc1)NCc1ccc2c(c1)OCO2	-0.6%	0.7%
COCCOC(=O)c1c(C)n(S(=O)(=O)c2ccc(C)cc2)c2ccc(NS(=O)(=O)c3ccc(C)cc3)cc12	10µM*	-2.6%
CCN(c1cc(C)cc(C)c1)S(=O)(=O)c1nnc(NC(=O)c2ccccc2C)s1	?	-5.7%
CC(C)CNCCc1ccccn1	7.0%	3.1%
COc1ccc(C2CC(c3ccccc3)=NN2C(=O)COC(=O)c2cccnc2)cc1 (stereo unspecified)	15.8µM*	-7.7%
COc1ccc(C(=O)/C=C/c2cn(CC(O)CN3CCc4ccccc43)c3ccccc23)cc1 (stereo unspecified)	6.31µM*	-3.4%

Screening data from PubChem.
